NSD2 inh: inhibitors of human histone methyltransferase NSD2; O96028; NSD2 peptide methylation, AlphaScreen, 120 min; inhibition, % at 12.5 µM; hit rate 0.54% among 310,000
Target sequence (O96028 whole entry, looked up): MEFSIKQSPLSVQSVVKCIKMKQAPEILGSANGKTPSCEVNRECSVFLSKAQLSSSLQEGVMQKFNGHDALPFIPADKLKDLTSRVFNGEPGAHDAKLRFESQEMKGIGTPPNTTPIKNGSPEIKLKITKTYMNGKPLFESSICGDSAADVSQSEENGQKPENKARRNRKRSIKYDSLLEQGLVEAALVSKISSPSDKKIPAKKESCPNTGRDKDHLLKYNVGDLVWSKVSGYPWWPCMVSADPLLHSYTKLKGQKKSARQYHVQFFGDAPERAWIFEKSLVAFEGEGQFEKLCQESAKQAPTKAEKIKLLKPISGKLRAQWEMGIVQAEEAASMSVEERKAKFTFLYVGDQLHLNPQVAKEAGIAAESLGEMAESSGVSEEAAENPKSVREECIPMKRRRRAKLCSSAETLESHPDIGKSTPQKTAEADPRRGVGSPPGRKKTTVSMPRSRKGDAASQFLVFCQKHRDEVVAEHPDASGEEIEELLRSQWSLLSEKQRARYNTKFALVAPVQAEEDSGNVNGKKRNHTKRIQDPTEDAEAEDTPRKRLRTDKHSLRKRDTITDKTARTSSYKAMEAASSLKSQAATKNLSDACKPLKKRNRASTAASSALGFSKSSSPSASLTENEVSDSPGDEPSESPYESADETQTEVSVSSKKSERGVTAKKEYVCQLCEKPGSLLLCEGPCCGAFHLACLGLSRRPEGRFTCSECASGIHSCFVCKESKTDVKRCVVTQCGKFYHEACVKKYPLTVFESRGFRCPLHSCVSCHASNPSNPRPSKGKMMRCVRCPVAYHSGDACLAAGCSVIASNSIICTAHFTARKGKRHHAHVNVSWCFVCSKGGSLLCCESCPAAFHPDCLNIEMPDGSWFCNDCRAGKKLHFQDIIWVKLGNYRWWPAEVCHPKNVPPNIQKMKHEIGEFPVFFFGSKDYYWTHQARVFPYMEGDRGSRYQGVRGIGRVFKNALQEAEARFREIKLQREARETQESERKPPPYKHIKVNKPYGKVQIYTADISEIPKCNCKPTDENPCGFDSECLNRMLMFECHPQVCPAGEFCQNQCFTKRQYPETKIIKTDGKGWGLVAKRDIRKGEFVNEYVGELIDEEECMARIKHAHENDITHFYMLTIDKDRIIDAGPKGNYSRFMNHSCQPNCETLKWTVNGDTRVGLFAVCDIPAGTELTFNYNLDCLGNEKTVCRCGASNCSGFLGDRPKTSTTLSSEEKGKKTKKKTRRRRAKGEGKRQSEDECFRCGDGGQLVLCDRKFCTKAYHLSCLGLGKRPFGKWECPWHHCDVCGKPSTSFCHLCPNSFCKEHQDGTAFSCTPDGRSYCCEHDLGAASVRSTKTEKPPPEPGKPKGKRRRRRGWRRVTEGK
miR-122 sensor: inhibitors of miR-122 in Huh7 cells; Huh7 miR-122 Renilla luciferase sensor, 48 h; neutral wells = 0, positive control = 100; activation (reporter increase), % at 12.5 µM; hit rate 0.3% among 340,000;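 active means mean replicate activation score at least 90 and every replicate individually at or above 90; inconclusive means only one of the two criteria met; inactive means neither criterion met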;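 further: higher luciferase means less miR-122 activity so hits act as miR-122 inhibitors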
Dyrk1A ADPGlo: inhibitors of rat Dyrk1A kinase. Q63470. ADP-Glo luminescence, NFATc1 peptide. inhibition, % at 12.5 µM. hit rate 0.43% among 310,000;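 further: plate controls were vehicle with enzyme for no effect and no enzyme for full effect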
MITF act: MITF TRPM1 promoter activation in melanoma cells; AID 588334; activation, % at 12.5 µM; SK-MEL-5 TRPM1-promoter luciferase, 24 h; % of positive control, neutral wells = 0; hit rate 0.75% among 300,000;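 active means mean activation of at least 80% with every replicate also reaching 80%; inconclusive means mean reaches 80% but some replicate falls short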;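 further: 0% = neutral control wells and 100% = parthenolide positive control wells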
INS-1E GSIS act: GLuc luminescence reporter in INS-1E cells, primary screen for activators of glucose-dependent secretion of insulin | INS-1E GLuc reporter insulin secretion, 2-3 h | activation, % at 16.6 µM | hit rate 0.61% among 370,000;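 active means lowest replicate activation of at least 40%, so every replicate reaches that level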;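 further: 0% = median of neutral control wells and 100% = median of IBMX positive control wells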
Wnt act: activators of Wnt/beta-catenin signaling. activation, % at 9.35 µM. Wnt/beta-catenin reporter cell assay, activator, plate reader. hit rate 1.2% among 300,000. AID 743398; in the data active means activation above about 30%, passing the limit was not always enough; inconclusive means no clear call, values can overlap the other calls;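 further: 0% = neutral control wells and 100% = positive control wells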
The depositor's hits bear a star; [ ] = remark or other dose. In the library only some 2.4% were active in any assay of this set; here they are far more common. Unless noted, no stated cut-off is given here; in the data, active means inhibition above about 50%; inactive means the rest.

`CCOc1ccccc1N1CCN(C(=O)c2cc3ccccc3cc2OC)CC1` gave NSD2 inh 3, miR-122 sensor 130*, Dyrk1A ADPGlo -6, MITF act -44, INS-1E GSIS act -49 and Wnt act -10.
For COc1ccc2cc(CCNC(=O)C(C)C)c(=O)[nH]c2c1 the results were miR-122 sensor -9, Dyrk1A ADPGlo 8, MITF act 9 and Wnt act 2.
`C[C@H]1CN([C@@H](C)CO)C(=O)CCCn2cc(nn2)CO[C@H]1CN(C)C(=O)Cc1ccccc1` gave miR-122 sensor -2[16.7 µM] and INS-1E GSIS act 9.
CCC(=O)Nc1c(C#N)c2nc3ccccc3nc2n1-c1ccc(C)cc1 was read as NSD2 inh 43, Dyrk1A ADPGlo 17, MITF act -7, INS-1E GSIS act -32 and Wnt act 1.
Screening O=C(c1ccc2c3n(nc2c1)-c1ccc(Cl)cc1CO3)N1CCOCC1 returned miR-122 sensor -2, Dyrk1A ADPGlo 6, MITF act 126*, INS-1E GSIS act 0 and Wnt act 33*.
For Cc1noc(C)c1C(=O)OCC(=O)c1cc(C)n(Cc2ccccc2Cl)c1C the results were NSD2 inh -2, miR-122 sensor -3, Dyrk1A ADPGlo 2, MITF act 55 and Wnt act 41*.
For Fc1ccc(-c2nc(-c3cccs3)[nH]c2-c2ccc(F)cc2)cc1 the results were NSD2 inh -2, miR-122 sensor -2, Dyrk1A ADPGlo -1, MITF act -16, INS-1E GSIS act 14 and Wnt act -1.
`Cc1noc(C)c1NC(=O)N(C)C[C@@H]1Oc2ccc(NC(=O)NC(C)C)cc2CC(=O)N([C@H](C)CO)C[C@H]1C` gave miR-122 sensor 11[16.7 µM] and INS-1E GSIS act 11.
CN(C)CC(=O)N1[C@H](CO)[C@H](c2ccc(C#CC3CCCCC3)cc2)[C@@H]1C#N was read as INS-1E GSIS act -19.
`COC(=O)[C@@H]1[C@@H](CO)[C@@H]2Cn3c(ccc(-c4ccccc4)c3=O)[C@@H]2N1S(C)(=O)=O` gave miR-122 sensor -6[16.7 µM] and INS-1E GSIS act 13.
For C(=C\c1nnc(-c2cccs2)o1)/c1ccccc1 the results were NSD2 inh -1, miR-122 sensor -2, Dyrk1A ADPGlo 2, MITF act 123*, INS-1E GSIS act 7 and Wnt act -2.
Screening Cc1cccnc1NC(=O)CNC(=O)c1cccs1 returned NSD2 inh 0, miR-122 sensor 2, Dyrk1A ADPGlo 9, MITF act -6, INS-1E GSIS act 13 and Wnt act 0.
`O=C(O)CSc1nnc(NC(=O)CN2CCOCC2)s1` gave NSD2 inh 0, miR-122 sensor -5, Dyrk1A ADPGlo -3, MITF act 5, INS-1E GSIS act 96* and Wnt act -1.
C[C@@H]1CN([C@@H](C)CO)C(=O)c2cc(C3=CCCC3)cnc2O[C@H]1CN(C)C(=O)Nc1cccc(F)c1 was read as miR-122 sensor -8[16.7 µM] and INS-1E GSIS act -16.
For COCCNC(=O)c1cc2sc3ccccc3c2s1 the results were NSD2 inh 0, miR-122 sensor 0, Dyrk1A ADPGlo 1 and Wnt act 46*.
For O=C(CC1CC1)N[C@@H]1CC[C@H](CCNS(=O)(=O)c2ccc(F)cc2)O[C@@H]1CO the results were INS-1E GSIS act 0.
Screening CCCn1cnc2cc(NC(=O)c3ccco3)ccc21 returned NSD2 inh -6, Dyrk1A ADPGlo 1, MITF act 14, INS-1E GSIS act 7 and Wnt act 28.
Screening COc1ccc(-c2cc(=O)c3cc(OC)ccc3[nH]2)cc1 returned miR-122 sensor -5, Dyrk1A ADPGlo -11 and MITF act -16.
`Cc1ccc(S(=O)(=O)N(C)C)cc1NC(=O)CCc1ccccc1` gave NSD2 inh -2, Dyrk1A ADPGlo -1, MITF act -2, INS-1E GSIS act -3 and Wnt act 48*.
Screening O=C(C[C@@H]1CC[C@H](NC(=O)Nc2cc(F)ccc2F)[C@@H](CO)O1)NCc1ccccn1 returned miR-122 sensor -7[16.7 µM] and INS-1E GSIS act -4.
`N#Cc1cccc(-c2ccc3c(c2)[C@H]2[C@H](CCN2Cc2ccncc2)[C@@H](CO)N3)c1` gave INS-1E GSIS act 9.
O=C(Cc1nc2ccccc2[nH]c1=O)c1ccccc1 was read as NSD2 inh -1, Dyrk1A ADPGlo -2, MITF act 29, INS-1E GSIS act 5 and Wnt act 33*.
`Cc1occc1C(=O)N/N=C/c1ccc(Br)s1` gave miR-122 sensor -1, Dyrk1A ADPGlo -3, MITF act 49, INS-1E GSIS act 1 and Wnt act 11.
For COc1nc(-c2ccc(Cl)cc2)ccc1-c1noc(-c2ccco2)n1 the results were NSD2 inh -1, miR-122 sensor -6, Dyrk1A ADPGlo 6, MITF act 13, INS-1E GSIS act 66* and Wnt act 1.
O=C(Cn1nnc(-c2ccccc2)n1)OCc1ccccc1 was read as NSD2 inh -3, miR-122 sensor -2, MITF act -6 and Wnt act -2.
`Cc1cccc(-c2nc3cc([N+](=O)[O-])ccc3o2)c1` gave NSD2 inh -1, miR-122 sensor -5, Dyrk1A ADPGlo -7, MITF act 91*, INS-1E GSIS act 1 and Wnt act 28.
For Cc1ccccc1-c1nnc(-c2ccc(Br)cc2)o1 the results were NSD2 inh -7, miR-122 sensor -3, Dyrk1A ADPGlo 2 and Wnt act 44*.
Screening COc1ccccc1N1CCN(C2=Nc3cccc4cccc2c34)CC1 returned NSD2 inh 21, miR-122 sensor -10, Dyrk1A ADPGlo 7, MITF act 95*, INS-1E GSIS act -13 and Wnt act -3.
CC(C)Oc1ccc(C(=O)OCC(=O)c2ccc[nH]2)cc1 was read as NSD2 inh 5, Dyrk1A ADPGlo 11, MITF act 89*, INS-1E GSIS act -30 and Wnt act 45*.
For Cc1ccc(/C=C/C(=O)NC2CCCCCCC2)o1 the results were NSD2 inh 1, Dyrk1A ADPGlo -3, MITF act 17, INS-1E GSIS act 58* and Wnt act 23.
For O=C(NC(=S)Nc1ccc(NC(=O)c2ccccc2)cc1)c1ccc(F)cc1 the results were NSD2 inh -6, Dyrk1A ADPGlo -1, MITF act 6, INS-1E GSIS act 13 and Wnt act 2.

Source: PubChem
